We go through three compounds from PubChem BioAssay (EPA / NIEHS).

Read-out in assay [1]: E-selectin (Homo sapiens) (UniProt P16581)
Briefly: BSK_3C_Eselectin: BioMAP Diversity Plus: 3C Assay for Eselectin Biomarker Activity (AID 2283015).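 As to outcome: cell surface E-selectin protein quantified by ELISA 24 h after dosing.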 To be noted: primary human endothelial cells (HUVEC); actives raise or lower the signal. The method, boiled down:
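HUVEC, 3C stimulation; compound exposure 24 h; E-selectin by ELISA; gain- or loss-of-signal fitted bidirectionally vs DMSO baseline.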

Read-out in assay [2]: Human Leukocyte Antigen - DR isotype (HLADR), HLA-DRA (gene 3122)
Briefly: BSK_3C_HLADR: BioMAP Diversity Plus: 3C Assay for Human Leukocyte Antigen - DR isotype (HLADR) Biomarker Activity (AID 2283019). To be noted: primary human endothelial cells (HUVEC); actives raise or lower the signal. The method, boiled down: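 HUVEC, 3C stimulation, 24 h post-dose; HLA-DR by ELISA; bidirectional curve fit vs DMSO baseline; gain or loss of signal scored.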

Read-out in assay [3]: Matrix Metallopeptidase 1 (MMP1), MMP1 (gene 4312)
As to the kind of experiment: BSK_BE3C_MMP1: BioMAP Diversity Plus: BE3C Assay for Matrix Metallopeptidase 1 (MMP1) Biomarker Activity (AID 2283024). To be noted: primary human bronchial epithelial cells; actives raise or lower the signal. In outline:
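ELISA measurement of MMP-1 after 24 h compound exposure of primary human bronchial epithelial cells. Changes in either direction fitted relative to DMSO; parallel SRB staining checked overt cytotoxicity.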

Read-out in assay [4]: Pselectin, SELP (gene 6403)
Briefly: BSK_4H_Pselectin: BioMAP Diversity Plus: 4H Assay for Pselectin Biomarker Activity (AID 2283026). To be noted: primary human endothelial cells (HUVEC); actives raise or lower the signal. In outline: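 ELISA of surface P-selectin on HUVEC, 24 h after dosing, with parallel SRB staining (0.1% after 10% TCA fixation, 560 nm) for overt cytotoxicity. Activity fitted in both directions relative to DMSO.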

Read-out in assay [5]: Human Leukocyte Antigen - DR isotype (HLADR), HLA-DRA (gene 3122)
Briefly: BSK_BE3C_HLADR: BioMAP Diversity Plus: BE3C Assay for Human Leukocyte Antigen - DR isotype (HLADR) Biomarker Activity (AID 2283032). To be noted: primary human bronchial epithelial cells; actives raise or lower the signal. In outline:
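Cell-surface HLA-DR ELISA readout at 24 h after dosing in the BE3C primary human lung bronchial epithelial system; gain or loss of signal against DMSO, with parallel sulforhodamine B staining of total protein for overt cytotoxicity.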

Read-out in assay [6]: Interferon-gamma inducible Protein 10 (IP10), CXCL10 (gene 3627)
As to the kind of experiment: BSK_BE3C_IP10: BioMAP Diversity Plus: BE3C Assay for Interferon-gamma inducible Protein 10 (IP10) Biomarker Activity (AID 2283034). To be noted: primary human bronchial epithelial cells; actives raise or lower the signal. In outline:
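IP-10 quantified by ELISA in human primary bronchial epithelial cell cultures at 24 hours post-dosing. Gain or loss of signal fitted relative to DMSO; parallel SRB staining assessed overt cytotoxicity.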

Read-out in assay [7]: urokinase plasminogen activator (uPA), PLAU (gene 5328)
As to the kind of experiment: BSK_BE3C_uPA: BioMAP Diversity Plus: BE3C Assay for urokinase plasminogen activator (uPA) Biomarker Activity (AID 2283038).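 As to outcome: uPA protein level quantified by ELISA in cell cultures; uPA read one day after compound addition.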 To be noted: primary human bronchial epithelial cells; actives raise or lower the signal. The method, boiled down:
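ELISA read-out of uPA in human lung primary bronchial epithelial cultures, 24 h post-dosing. Gain or loss of signal fitted bidirectionally relative to DMSO baseline; cytotoxicity checked in parallel cultures via SRB total protein stain.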

Read-out in assay [8]: Interleukin-6 (IL6), IL6 (gene 3569)
Briefly: BSK_CASM3C_IL6: BioMAP Diversity Plus: CASM3C Assay for Interleukin-6 (IL6) Biomarker Activity for (AID 2283040). To be noted: primary human coronary artery smooth muscle cells; actives raise or lower the signal.

Read-out in assay [9]: Macrophage colony-stimulating factor (MCSF), CSF1 (gene 1435)
As to the kind of experiment: BSK_CASM3C_MCSF: BioMAP Diversity Plus: CASM3C Assay for Macrophage colony-stimulating factor (MCSF) Biomarker Activity (AID 2283044).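 Also: M-CSF protein amount quantified by ELISA after 24 h exposure.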 To be noted: primary human coronary artery smooth muscle cells; actives raise or lower the signal.

Read-out in assay [10]: Low-density lipoprotein receptor (LDLR), LDLR (gene 3949)
As to the kind of experiment: BSK_CASM3C_LDLR: BioMAP Diversity Plus: CASM3C Assay for Low-density lipoprotein receptor (LDLR) Biomarker Activity (AID 2283045).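 Also: LDLR protein level on the cell surface quantified by ELISA.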 To be noted: primary human coronary artery smooth muscle cells; actives raise or lower the signal.

Read-out in assay [11]: Tissue Factor, F3 (gene 2152)
Briefly: BSK_CASM3C_TissueFactor: BioMAP Diversity Plus: CASM3C Assay for Tissue Factor Biomarker Activity (AID 2283052).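 Also: cell surface tissue factor protein level read by ELISA.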 To be noted: primary human coronary artery smooth muscle cells; actives raise or lower the signal.

Read-out in assay [12]: Urokinase-type plasminogen activator receptor (uPAR), PLAUR (gene 5329)
As to the kind of experiment: BSK_CASM3C_uPAR: BioMAP Diversity Plus: CASM3C Assay for Urokinase-type plasminogen activator receptor (uPAR) Biomarker Activity (AID 2283054).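 Also: cell-surface uPAR protein level quantified by ELISA.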 To be noted: primary human coronary artery smooth muscle cells; actives raise or lower the signal.

Read-out in assay [13]: Collagen III, COL3A1 (gene 1281)
Briefly: BSK_hDFCGF_CollagenIII: BioMAP Diversity Plus: hDFCGF Assay for Collagen III Biomarker Activity (AID 2283056). To be noted: primary human foreskin fibroblasts; actives raise or lower the signal. In outline: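 hDFCGF primary human dermal fibroblasts; 24 h chemical exposure; collagen III by ELISA; bidirectional curve fit vs DMSO baseline (gain or loss of signal).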

Read-out in assay [14]: Epidermal growth factor receptor (EGFR), EGFR (gene 1956)
As to the kind of experiment: BSK_hDFCGF_EGFR: BioMAP Diversity Plus: hDFCGF Assay for Epidermal growth factor receptor (EGFR) Biomarker Activity (AID 2283057). To be noted: primary human foreskin fibroblasts; actives raise or lower the signal. In outline:
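EGFR levels by ELISA in human dermal fibroblast cultures, 24 h post-treatment, fitted bidirectionally versus DMSO. Parallel wells stained with sulforhodamine B to detect overt cytotoxicity.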

Read-out in assay [15]: Vascular cell adhesion molecule 1 (VCAM1), VCAM1 (gene 7412)
Briefly: BSK_hDFCGF_VCAM1: BioMAP Diversity Plus: hDFCGF Assay for Vascular cell adhesion molecule 1 (VCAM1) Biomarker Activity (AID 2283065).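 As to AC50: VCAM-1 protein level quantified by ELISA after 24 h chemical exposure.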 To be noted: primary human foreskin fibroblasts; actives raise or lower the signal. The method, boiled down: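 ELISA read-out of VCAM-1 on human skin fibroblasts, 24 h post-dose; gain or loss of signal fitted bidirectionally against DMSO baseline.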

Read-out in assay [16]: Intercellular Adhesion Molecule 1 (ICAM1), ICAM1 (gene 3383)
Briefly: BSK_KF3CT_ICAM1: BioMAP Diversity Plus: KF3CT Assay for Intercellular Adhesion Molecule 1 (ICAM1) Biomarker Activity (AID 2283067). To be noted: primary human keratinocytes with fibroblasts; actives raise or lower the signal. The method, boiled down:
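ELISA readout of ICAM-1; KF3CT human skin co-culture (keratinocytes + foreskin fibroblasts), 24 h post-dose; gain/loss fit vs DMSO baseline.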

Read-out in the next assay: CD40, CD40 (gene 958)
Briefly: BSK_LPS_CD40: BioMAP Diversity Plus: LPS Assay for CD40 Biomarker Activity (AID 2283076). To be noted: primary human HUVEC with PBMC; actives raise or lower the signal. In outline:
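ELISA readout of CD40 in HUVEC/PBMC co-culture (BSK_LPS system), 24 h post-dosing; bidirectional curve fit, DMSO baseline; parallel SRB total-protein staining for cytotoxicity.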

Read-out in assay [17]: E-selectin (Homo sapiens) (UniProt P16581)
Briefly: BSK_LPS_Eselectin: BioMAP Diversity Plus: LPS Assay for Eselectin Biomarker Activity (AID 2283077). To be noted: primary human HUVEC with PBMC; actives raise or lower the signal. In outline: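 ELISA readout of E-selectin, 24 h post-dose, HUVEC + PBMC co-culture (LPS system). Gain or loss of signal vs DMSO baseline, bidirectional fit.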

Read-out in assay [18]: Interleukin-1 alpha (IL1a), IL1A (gene 3552)
As to the kind of experiment: BSK_LPS_IL1a: BioMAP Diversity Plus: LPS Assay for Interleukin-1 alpha (IL1a) Biomarker Activity (AID 2283080). To be noted: primary human HUVEC with PBMC; actives raise or lower the signal. In outline: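 HUVEC/PBMC co-culture, LPS system; 24 h after dosing; IL-1a by ELISA; gain or loss of signal fitted bidirectionally vs DMSO baseline.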

The nature of assay [19]: BSK_LPS_PGE2: BioMAP Diversity Plus: LPS Assay for Prostaglandin E2 (PGE2) Biomarker Activity (AID 2283082).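 As to AC50: secreted prostaglandin E2 measured by ELISA in LPS-stimulated co-culture.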 To be noted: primary human HUVEC with PBMC; actives raise or lower the signal. The method, boiled down:
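PGE2 release measured by ELISA in an LPS-activated co-culture of human umbilical vein endothelial cells and peripheral blood mononuclear cells, read at 24 h post-dosing. DMSO served as baseline for bidirectional curve fitting.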

“And” between values parts separate entries of the source, which are not always exact repeats. Identical values can stand only once. More than one record can exist for a structure, and the calls need not agree. The source made the active and inactive calls. The calls were made as follows: active = hit-call score of the fitted dose curve at least 0.9, where 1 is the maximum; inactive = score below 0.9.

Chain of E-selectin (Homo sapiens) (P16581 whole entry, looked up): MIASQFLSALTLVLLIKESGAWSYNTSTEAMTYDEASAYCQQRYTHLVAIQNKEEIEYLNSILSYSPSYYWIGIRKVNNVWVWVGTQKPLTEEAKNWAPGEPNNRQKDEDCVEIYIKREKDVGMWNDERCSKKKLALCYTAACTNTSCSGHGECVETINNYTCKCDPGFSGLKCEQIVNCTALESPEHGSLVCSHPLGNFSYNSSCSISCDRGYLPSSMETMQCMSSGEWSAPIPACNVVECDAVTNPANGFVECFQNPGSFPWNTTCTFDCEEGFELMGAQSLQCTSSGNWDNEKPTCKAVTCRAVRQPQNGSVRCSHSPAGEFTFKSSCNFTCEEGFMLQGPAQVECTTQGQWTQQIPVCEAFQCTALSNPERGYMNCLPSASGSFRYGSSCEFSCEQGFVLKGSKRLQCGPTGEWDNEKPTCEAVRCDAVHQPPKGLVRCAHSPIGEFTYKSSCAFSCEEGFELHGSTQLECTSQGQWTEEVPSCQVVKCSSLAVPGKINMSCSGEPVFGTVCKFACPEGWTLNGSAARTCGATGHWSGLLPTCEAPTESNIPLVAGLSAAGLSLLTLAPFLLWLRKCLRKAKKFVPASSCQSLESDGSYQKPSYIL

As a reminder, the AC50 is the midpoint of the concentration-response curve, whichever way the signal moves. `O=[N+]([O-])c1cc(S(=O)(=O)Nc2ccccc2)ccc1Nc1ccccc1`: the AC50 in assay [1] was 13.3 µM (active); in assay [2] it was 13.9 µM (active); in assay [3], 5.29 µM (active) and 5.21 µM (active); in assay [4] it was 32.2 µM (active) and 31.7 µM (active); in [5], 31 µM (active) and 32 µM (active); in assay [6], 32.4 µM (active) and 31.9 µM (active). Also, the AC50 in assay [7] is 34.9 µM (active); in [8], 20 µM (active) and 10.3 µM (active); in assay [13], 5.82 µM (active) and 5.34 µM (active); in assay [14] it was 30.4 µM (active) and 31.3 µM (active); in [15], 32.4 µM (active) and 27 µM (active); in assay [16], 32.8 µM (active) and 32.4 µM (active). Further, the AC50 with CD40, CD40 (gene 958) was 32.6 µM (active) and 20 µM (active); in assay [17] it was 20 µM (active) and 26.5 µM (active); in [19], 28.9 µM (active). For the same compound, the result in assay [1], in assay [7], in assay [9], in assay [10], in assay [11] and in assay [12] was inactive. In addition, the outcome in assay [18] and in assay [19] was inactive.

In the case of `OC(C(F)(F)F)(C(F)(F)F)C(O)(C(F)(F)F)C(F)(F)F`, the concentration at half-maximal activity (AC50) is 21.5 µM (active) and 30 µM (active) in assay [1]; 29.4 µM (active) and 26.4 µM (active) in assay [2]; 22.1 µM (active) and 21.4 µM (active) in assay [4]; 48.2 µM (active) and 45.4 µM (active) in assay [5]; 42.6 µM (active) and 43.6 µM (active) in assay [6]; 28.8 µM (active) and 32.2 µM (active) in [7]. Further, the half-maximal activity concentration (AC50) in [8] was 41.2 µM (active); in assay [9], 49 µM (active) and 50.5 µM (active); in [12], 19.3 µM (active) and 22.6 µM (active); in assay [13] it was 41.9 µM (active) and 23.6 µM (active); in assay [14] it was 5.95 µM (active); in assay [15] it was 13.2 µM (active) and 12.3 µM (active). Also, the half-maximal activity concentration (AC50) in assay [16] was 48.3 µM (active); with CD40, CD40 (gene 958) it was 29.8 µM (active) and 21.6 µM (active); in assay [17], 24.4 µM (active) and 51.9 µM (active); in assay [19], 7.65 µM (active) and 6.88 µM (active). The result in assay [3], in assay [8], in assay [10], in assay [11], in assay [14] and in assay [16] was inactive. In assay [18], the outcome was inactive.

With `COc1ccccc1Oc1c(NS(=O)(=O)c2ccc(C(C)(C)C)cc2)nc(-c2ncccn2)nc1OCCO`, the outcome in [1], in assay [2], in assay [3], in [4], in [5] and in [6] was inactive. Moreover, the outcome in assay [7], in assay [8], in assay [10], in [12], in assay [14] and in assay [15] was inactive. Further, the outcome is “inactive” in [16]; “inactive” with CD40, CD40 (gene 958); “inactive” in assay [17]; “inactive” in assay [18]; “inactive” in [19]. Besides, the AC50 was 20 µM (active) in assay [3]; 4.05 µM (active) and 5.31 µM (active) in assay [9]; 1.97 µM (active) and 5.36 µM (active) in assay [11]; 3.9 µM (active) and 2.51 µM (active) in [13]; 10.4 µM (active) in assay [18].
